Results: PubChem BioAssay (NCATS)
Several values for one entry are separate records, joined by “and”; a condition that tells them apart may be missing. Identical values can stand only once. Inconclusive results are not listed. Activity calls are given as the source filed them. Unless noted, the call rests on the fitted dose curve; in most records, active means well fitted curve in the direction sought with a large enough effect; inconclusive means small, poorly fitted or top-dose-only effect, or another doubt; inactive means no such curve, though single readings can be large; an effect the other way counts as inactive or inconclusive. Non-standard residues stand in square brackets, D forms with d. Residues, ends and D or L forms follow the SMILES beside them. *: point of attachment. Nva = CCC[C@H](N)C(=O)O; Cbz = O=C(OCc1ccccc1)*

What was measured:
[1] = qHTS profiling of the MIPE4 collection as inhibitors of Plasmodium falciparum (3D7) proliferation (AID 743344; call rule not given here;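 further: scaled between DMSO vehicle wells and 0.29 µM artemisinin as full inhibition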); conditions: P. falciparum 3D7 in erythrocytes, SYBR Green DNA fluorescence, 72 h; at 28.5 µM unless noted
Outline: (§1)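 Erythrocytes infected with P. falciparum (0.3% parasitemia, 2.5% hematocrit) incubated with compounds 72 h at 37 C, 5% CO2. Lysis with saponin/Triton buffer containing SYBR Green I, overnight at room temperature in the dark; DNA fluorescence (485/535 nm) normalised to 0.29 uM artemisinin and DMSO.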

[2] = qHTS profiling of the MIPE4 collection as inhibitors of Plasmodium falciparum (DD2) proliferation (AID 743345; call rule not given here); conditions: P. falciparum Dd2 in erythrocytes, SYBR Green DNA, 72 h; at 28.5 µM unless noted
Outline: as §1

[3] = qHTS profiling of the MIPE4 collection as inhibitors of Plasmodium falciparum (HB3) proliferation (AID 743347; call rule not given here;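 further: plate controls were DMSO vehicle wells for no effect and artemisinin wells for full effect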); conditions: P. falciparum HB3 in erythrocytes, SYBR Green DNA, 72 h; at 28.5 µM unless noted
Outline: as §1

[4] = High-throughput drug toxicity screening in the BPDCN cell line Gen2.2 (AID 1224824; call rule not given here;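 further: cells exposed to compounds for 48 h before reading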); conditions: Gen2.2 BPDCN cells; at 45.8 µM (top of the series) unless noted
Outline: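 Gen2.2 cells (500/well) in phenol red-free RPMI with 10% FBS were exposed to compounds for 48 h at 37 °C, 5% CO2. Viability was read by CellTiter-Glo luminescence and normalized to DMSO (100%) and 9.2 uM bortezomib (0%).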

[5] = High-throughput drug toxicity screening in the BPDCN cell line Cal-1 (AID 1224825; call rule not given here); conditions: Cal-1 BPDCN cell viability, qHTS; at 45.8 µM (top of the series) unless noted
Outline: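 500 Cal-1 cells/well, RPMI + glutamine + 10% FBS (phenol red-free); cpd added by pin tool; 48 h, 37C, 5% CO2; CTG 15 min RT, lumi read. Normalised: DMSO 100%, bortezomib 9.2 uM 0%.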

[6] = qHTS assay for measurement of the activity of small molecule inhibitors on Zika virus induced Caspase-3 activity in human astrocytoma cells (AID 1224859);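 further: plate controls were ZIKV-infected untreated cells for no effect and uninfected cells for full effect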
Outline: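 Percent inhibition of virus-induced caspase-3/7 signal is calculated against uninfected and ZIKV-infected control cells. Cells are SNB-19, infected at 2 FFU/cell for 6 h after 1 h compound exposure.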

[7] = qHTS Screen of the MIPE 4.0 Collection Against Ewings Sarcoma (RDES) (AID 1259252); further: nearly all actives have a fitted effect of over 35% in size; further: potency means the concentration at half of the fitted maximal effect
Outline: (§2)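 CellTiter-Glo luminescence after 48 h compound exposure (titration) gave viability; percent activity used DMSO-treated cells as no inhibition and medium-only wells as full inhibition. Cells grown in RPMI/5% FBS, dosed 4 h post-seeding.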

[8] = qHTS Screen of the MIPE 4.0 Collection Against Ewings Sarcoma (TC71) (AID 1259253); further: nearly all actives have a fitted effect of over 40% in size; further: potency means the concentration at half of the fitted maximal effect
Outline: as §2

[9] = qHTS Screen of the MIPE 4.0 Collection Against Ewings Sarcoma (EW8) (AID 1259255); further: nearly all actives have a fitted effect of over 35% in size; further: potency means the concentration at half of the fitted maximal effect;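 on viability: 100% = DMSO-treated cells and 0% = medium-only wells without cells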
Outline: as §2

[10] = qHTS Screen of the MIPE 4.0 Collection Against Ewings Sarcoma (TC32) (AID 1259256); further: nearly all actives have a fitted effect of over 45% in size; further: potency means the concentration at half of the fitted maximal effect
Outline: as §2

[11] = P-glycoprotein substrates identified in KB-3-1 adenocarcinoma cell line, qHTS therapeutic library screen (AID 1346986); further: nearly all actives have a fitted effect of over 60% in size;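 further: potency means the concentration at half of the fitted maximal effect; potency is for cytotoxicity meaning loss of cell viability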
Outline: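 Cells seeded 500/well in DMEM/10% FCS; compounds pinned in dose-response; 72 h incubation; CellTiter-Glo added, 5 min, luminescence. KB-8-5-11 run ±tariquidar to test reversal of P-gp resistance.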

[12] = P-glycoprotein substrates identified in KB-8-5-11 adenocarcinoma cell line, qHTS therapeutic library screen (AID 1346987); further: nearly all actives have a fitted effect of over 65% in size; further: potency means the concentration at half of the fitted maximal effect
Outline: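 KB-8-5-11, a colchicine-selected P-gp-overexpressing KB-3-1 subline, was grown without colchicine for the assay. Cells were seeded at 500 cells/well, dosed in concentration-response and incubated 72 h at 37 degree C, 5% CO2. Viability was read by CellTiter-Glo luminescence.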

[13] = qHTS assay for cell viability of HEK293 cells (AID 743288); conditions: ATP luminescence (CellTiter-Glo), 18 h, stronger effect = lower value; further: on the % scale 0 is the no-effect control and ±100 the full control effect; nearly all actives have a fitted effect of over 50% in size
Outline: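 Parental HEK293 cells were seeded at 2,000 cells/well, rested at least 5 h at 37 C, then exposed to compounds in DMSO for 18 h at 37 C. Viability was read as ATP-dependent luciferase luminescence after 30 min at room temperature.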

[14] = qHTS assay for cell viability of the p53RE-bla HCT-116 cell line (AID 743292); further: on the % scale 0 is the no-effect control and ±100 the full control effect; nearly all actives have a fitted effect of over 55% in size
Outline: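 After plating at 4,000 cells per well and a 5 h rest at 37 C, HCT-116 cells carrying p53RE-bla received test chemicals in DMSO. Sixteen hours later at 37 C, CellTiter-Glo was added and luminescence recorded following 30 min at room temperature.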

[15] = qHTS profiling of the MIPE4 collection as inhibitors of Plasmodium falciparum (DD2) proliferation (Rep 2) (AID 743346; call rule not given here); conditions: P. falciparum Dd2 in erythrocytes, SYBR Green DNA, 72 h; at 28.5 µM unless noted
Outline: as §1

[16] = qHTS assay for measurement of the activity of small molecule inhibitors on Zika virus induced Caspase-3 activity in human iPSC derived neural progenitor cells (hNPCs) (AID 1224857); further: % of control where 0% means no effect; nearly all actives have a fitted effect of over 65% in size
Outline: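 Cells were plated at 350 per well and grown 16 to 20 hours. Compound pretreatment lasted one hour, after which ZIKV (2 FFU/cell) was added for 6 hours. Percent inhibition was normalized between uninfected and infected controls.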

[17] = qHTS Assay for Identifying Gametocytocidal Compounds (AID 743244);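 further: on the % scale 0 is the no-effect control and ±100 the full control effect; actives lower the fluorescent signal which means gametocytes are killed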; conditions: P. falciparum 3D7 stage III-V gametocytes, alamarBlue, 72 h; max response: stronger effect = lower value
Outline: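 3D7 gametocytes, stages III–V, 20,000/well; cpd 72 h, 37 °C/5% CO2; + alamarBlue 24 h; fluor. Ex 525/Em 598.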

Compound	parasite growth, % of DMSO control [1] [%]	parasite growth remaining, % of DMSO control (lower = more inhibition) [2] [%]	growth, % of control [3] [%]	cell viability, % of control (lower = more cytotoxic) [4] [%]	viability (% of control) [5] [%]	Potency [6]	Potency [7]	Potency [8]	Potency [9]	Potency [10]	Potency [11]	Potency [12]	max response [13]	outcome [14]	parasite growth, % of control (lower = inhibition) [15] [%]	Potency [16]	max response [17]
Cc1ccc2nc(NCCN)c3ncc(C)n3c2c1	63.3	41.2	81.1	2.46	3.39	inactive	6.62 µM (active)	4.18 µM (active)	9.35 µM (active)	4.69 µM (active)	5.17 µM (active)	4.18 µM (active) and 6.51 µM (active)	–	–	–	–	–
Cc1cc(O)c2c(c1)C(=O)c1cccc(O)c1C2=O	91.5	85.9	110	99.4	94.6	inactive	inactive	inactive	inactive	inactive	–	inactive	-7.7% (inactive)	inactive	121	–	–
CCCNS(=O)(=O)Nc1ncnc(OCCOc2ncc(Br)cn2)c1-c1ccc(Br)cc1	102	99.9	88.3	180	117	inactive	inactive	–	inactive	inactive	inactive	inactive	–	–	82.3	–	–
CCCNC(=O)[C@H]1O[C@H]1C(=O)N[C@H](C(=O)N1CCC[C@@H]1C(=O)OC)C(C)CC (stereo partly drawn)	88	94.3	102	18.6	8.18	inactive	3.32 µM (active)	6.62 µM (active)	11.8 µM (active)	5.26 µM (active)	–	inactive	–	–	52.3	–	–
CCC[C@@H](C=O)NC(=O)[C@H](CC(C)C)NC(=O)[C@H](CC(C)C)NC(=O)OCc1ccccc1 (Cbz-Leu-Leu-[Nva]-aldehyde)	4.86	6.49	3.3	10.9	7.12	–	–	1.32 µM (active)	0.743 µM (active)	1.05 µM (active)	–	7.43 µM (active)	–	–	7.93	inactive	–
Nc1ccn(C2CO[C@H](CO)O2)c(=O)n1 (stereo partly drawn)	95.7	105	75.5	203	99.2	inactive	inactive	inactive	inactive	inactive	–	inactive	–	–	89.7	–	19.9% (inactive)
COc1ccc([C@@H]2CNC(=O)C2)cc1OC1CCCC1	106	–	102	107	108	–	0.833 µM (active)	–	9.35 µM (active)	1.87 µM (active)	inactive	inactive	–	–	67	inactive	–
CCOC(=O)[C@@H](N)Cc1ccc(-c2cc(O[C@H](c3ccc(Cl)cc3-n3ccc(C)n3)C(F)(F)F)nc(N)n2)cc1	5.93	28.1	15.8	10.1	16.2	inactive	26.4 µM (active)	23.5 µM (active)	26.4 µM (active)	20.9 µM (active)	–	inactive	–	–	43.9	–	–
COC[C@H](NC(=O)c1cnc(C)s1)C(=O)N[C@@H](COC)C(=O)N[C@@H](Cc1ccccc1)C(=O)[C@@]1(C)CO1	5.4	7.34	5.53	0.973	3.48	inactive	0.132 µM (active)	0.296 µM (active)	0.105 µM (active)	0.148 µM (active)	–	3.72 µM (active)	–	–	12.2	–	–
COc1ccc2cc([S+]([O-])Cc3ncc(C)c(OC)c3C)nc2c1	32.2	87.1	41.2	70.5	107	–	inactive	–	inactive	inactive	inactive	inactive	–	–	61.5	inactive	2.05% (inactive)
CCc1ccc(C(=O)Nc2cc(CN3CCN(C)CC3)cc(C(F)(F)F)c2)cc1C#Cc1cnc2ccnn2c1	5.7	6.73	3.13	4.8	4.46	–	–	29.6 µM (active)	16.6 µM (active)	14.8 µM (active)	4.11 µM (active)	8.33 µM (active) and 3.66 µM (active)	–	–	10.5	inactive	–
Cc1ncc(-c2ccnc(Nc3ccc(S(C)(=O)=O)cc3)n2)n1C(C)C	6.84	19.3	7.75	6.27	4.48	–	4.69 µM (active)	–	4.69 µM (active)	4.18 µM (active)	–	7.43 µM (active) and 13 µM (active)	–	–	10.8	inactive	–
Cc1cc(Nc2ncc3c(n2)N(C)C(=O)N(c2cc(NC(=O)c4cccc(C(F)(F)F)c4)ccc2C)C3)n(C)n1	7.35	15.8	10.8	11.1	7.39	inactive	0.418 µM (active)	–	0.833 µM (active)	0.418 µM (active)	–	–	–	–	15.8	–	–
Cc1cnn(C)c1C(=O)Nc1cc(Nc2ccc3c(C=Cc4ccccn4)n[nH]c3c2)ccc1F	4.63	12.8	6.36	97.2	10.9	–	26.4 µM (active)	–	18.7 µM (active)	20.9 µM (active)	–	5.26 µM (active)	–	–	19.1	inactive	–
CC1(C)[C@H](O[C@H]2O[C@H](C(=O)O)[C@@H](O)[C@H](O)[C@H]2O[C@@H]2O[C@H](C(=O)O)[C@@H](O)[C@H](O)[C@H]2O)CC[C@@]2(C)[C@H]1CC[C@]1(C)[C@H]2C(=O)C=C2[C@H]3C[C@@](C)(C(=O)O)CC[C@]3(C)CC[C@]21C	99.2	97.4	109	153	125	inactive	inactive	inactive	inactive	inactive	inactive	inactive	–	–	85.7	–	–
CCOC(=O)N1CCN([N+]([O-])=NOc2ccc([N+](=O)[O-])cc2[N+](=O)[O-])CC1	67.7	83	60.8	17.4	13.5	inactive	16.6 µM (active)	–	3.32 µM (active)	3.72 µM (active)	inactive	inactive	–	–	70.7	–	–
CC(=O)O[C@H]1C[C@@H]2CC[C@H]3[C@H]4C[C@H]([N+]5(C)CCCCC5)[C@@H](OC(C)=O)[C@@]4(C)CC[C@@H]3[C@@]2(C)C[C@H]1N1CCCCC1	40.5	64	71.6	216	123	inactive	7.43 µM (active)	7.43 µM (active)	8.33 µM (active)	7.43 µM (active)	–	inactive	–	–	37.1	–	–
